SARS PLP yeast – qHTS of Yeast-based Assay for SARS-CoV PLP | 0.19% of 330,000 active | S. cerevisiae expressing SARS-CoV PLpro, growth rescue | Potency, µM (top dose mostly 32.9 µM), for the others: at the top dose activity, positive = growth rescue, usual class: activators; calls by dose curve; also: potency is read from the fitted curve at half-maximal effect; 0% is about no effect; nearly all actives have a fitted effect of over 55% in size
Pf growth 96h – Primary qHTS for delayed death inhibitors of the malarial parasite plastid, 96 hour incubation | Potency, µM (series often up to 28.7 µM), without a hit: top-dose activity change, negative = inhibition, hits mostly inhibitors | AID 504834, 2011 | 6.9% of 320,000 active | P. falciparum luciferase reporter growth, 96 h; also: potency is read from the fitted curve at half-maximal effect; % is scaled to controls: 0 for no effect and ±100 for the full control effect
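Erythrocytes infected with luciferase-expressing P. falciparum were dispensed at 2% hematocrit and 0.05% parasitemia (final), then incubated with compounds 96 hours at 37 C in 5% CO2. Luminescence after detection reagent addition reported growth.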
Sm TGR inh – qHTS Assay for the Inhibitors of Schistosoma Mansoni Peroxiredoxins | Schistosoma mansoni thioredoxin glutathione reductase (TGR), Q962Y6 | purified TGR, DTNB reduction, TNB absorbance 405 nm | Potency, µM (titrated, usually from 114 µM), without a hit: at the top dose activity change, negative = inhibition, most hits filed as inhibitors | 3% of 360,000 active | AID 485364, 2010; also: potency is read from the fitted curve at half-maximal effect; % is scaled to controls: 0 for no effect and ±100 for the full control effect; nearly all actives have a fitted effect of over 60% in size
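First, TGR (20 nM dispensed) and NADPH were mixed with compound. Second, a 15 min room-temperature incubation followed. Third, further NADPH and then DTNB were added to start the reaction. Finally, TNB absorbance was monitored kinetically.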
HCMV antiviral – qHTS Assay for inhibitors of the human cytomegalovirus (HCMV). HFF cells, HCMV-luciferase reporter, 72 h; active compounds read low. activity change, negative = inhibition, % at 57.5 µM. 4.5% of 410,000 active. AID 1259415, 2018; in the data active = activity change below about -60%; inconclusive = no clear call, values can overlap the other calls; inactive = above about -39%; also: % is scaled to controls: 0 for no effect and ±100 for the full control effect
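Compounds were evaluated in HFFs infected with an HCMV luciferase reporter virus (MOI 1 PFU/cell). Luciferase in lysates collected 72 h post infection served as the replication measure.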
Pf growth 48h – Primary qHTS for delayed death inhibitors of the malarial parasite plastid, 48 hour incubation. P. falciparum luciferase growth in erythrocytes, 48 h. Potency, µM (titrated, usually from 28.7 µM), for the others: top-dose activity change, negative = inhibition, usual class: inhibitors. 5.9% of 310,000 active. AID 504832, 2011; also: potency is read from the fitted curve at half-maximal effect; % is scaled to controls: 0 for no effect and ±100 for the full control effect
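Read-out is firefly luciferase luminescence from an integrated reporter in P. falciparum, so falling signal marks reduced parasite growth. Infected erythrocytes were at 2% hematocrit and 0.1% parasitemia (final) in Albumax-supplemented RPMI 1640.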
HCV inh – qHTS Assay for Inhibitors of Hepatitis C Virus (HCV); Huh7.5.1 HCVcc-Cre infection, luciferase reporter, 44 h; Potency, µM (titrated, usually from 41.8 µM), for the others: at the top dose activity change, negative = inhibition, usual class: inhibitors; 3.4% of 340,000 active; also: potency is read from the fitted curve at half-maximal effect; % is scaled to controls: 0 for no effect and ±100 for the full control effect
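Compounds are dispensed onto cells plated 4 h earlier at 1,000 per well, with HCVcc-Cre virus (about 0.5 moi) added next. Following 44 h of culture, luminescent signal is measured for 15 sec after 15 min with substrate at room temperature.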
Starred values were filed as active, the others as inactive; i = inactive; ? = inconclusive; nt = no result given; [ ] = dose if it differs, or a comment. A selection: hits, their analogues and other compounds. The true share with any hit is near 15%. Unless noted, calls follow the shape of the dose curve; as a rule, active = well fitted curve in the direction sought with a large enough effect; inconclusive = small, poorly fitted or top-dose-only effect, or another doubt; inactive = no such curve, though single readings can be large; an effect the other way counts as inactive or inconclusive.

SMILES	SARS PLP yeast	Pf growth 96h	Sm TGR inh	HCMV antiviral	Pf growth 48h	HCV inh
COc1cc(/C=C/c2ccc3cccc(OC)c3n2)c(O)c([N+](=O)[O-])c1	-1%	-3%	2%	-37	?	?
CCc1ccc(CN2CCC(Oc3ccc(C(=O)N4CCCCC4)cc3)CC2)cc1	-6%	?	0%	?	-29%	-26%
Cc1cc(NC(=O)CSCC(=O)Nc2cc(C(F)(F)F)ccc2N2CCCCC2)no1	nt	nt	nt	32	nt	-25%
CCOc1ccc(CC(=O)Nc2c(C(=O)Nc3ccc(OC)cc3OC)oc3ccccc23)cc1	nt	nt	1%	-5	nt	nt
COc1ccc(Cc2c(C(C)(C)C)nc3c(C)cc(Br)cn23)c(C)c1	nt	nt	nt	-31	nt	nt
COc1cc(C)nc(OCCNC(=O)COc2ccc(Cl)cc2Cl)n1	-2%	0%[5.75 µM]	-31%	-60*	-10%	?
O=C(N=Nc1c(O)[nH]c2ccccc12)Nc1ccccc1	nt	nt	nt	95	nt	13%
CCOC(=O)COc1ccc(/C=C/[N+](=O)[O-])c(OCC(=O)OCC)c1	-19%	?	17%	-105*	?	?
CC1CN(Cc2ccco2)C(=S)NC1=O (stereo unspecified)	nt	nt	nt	-34	nt	3%
CN(CC1CCN(CCc2cccc(C(F)(F)F)c2)CC1)C(=O)c1ccc(F)cc1F	-3%	18%	40µM*	-26	?	-28%
CN(C(=O)c1ccc(NC(=O)Cc2ccc(NC(=O)C3CCN(C(=O)C4CCC4)CC3)cc2)cc1)C1CC1	5%	9.3µM*	-1%	29	?	-6%
Cc1nn(C)cc1S(=O)(=O)N1CCCCC1C (stereo unspecified)	3%	15%	1%	73	2%	8%
COc1ccccc1C=CC(=O)C=Cc1ccccc1OC	nt	nt	nt	-100*	nt	?
COc1cc(OC)c(C(=O)Nc2cccnc2)cc1OC	-3%	?	-33%	33	15%	-15%
NC1=NC[C@H](Cc2ccc(O)cc2)N1CCCCC1CCCCC1	-3%	2.1µM*	-3%	-90*	2.1µM*	4%[8.37 µM]
O=C(c1cccs1)N(Cc1ccco1)C1CCS(=O)(=O)C1 (stereo unspecified)	7%	5.2µM*	-23%	40	28%	0%
O=c1cc2c(nn1Cc1ccc(F)cc1)-c1ccccc1CC2	-1%	?	18%	?	-13%	-18%
C/C=C/c1ccc(OCCCCN(C)Cc2ccccc2)c(OC)c1	-3%	i	-15%	-8	-15%	11µM*
O=C(CNC(=O)c1ccc(S(=O)(=O)N2CCCC2)cc1)N/N=C/c1ccccc1Cl	2%	-17%	6%	-63*	?	?
O=C(Nc1ccc(Cl)c(C(=O)N2CCOCC2)c1)c1ccccc1	-1%	3%	-2%	32	?	?
CC(=O)Nc1ccc(OC(=O)c2ccc(Br)c([N+](=O)[O-])c2)cc1	-3%	22%	?	-35	1%	3%
CCOc1cccc2sc(N(Cc3cccnc3)C(=O)c3ccc(C#N)cc3)nc12	nt	nt	3%	?	nt	nt
CCOc1ccc(C(=O)Nc2cc(-c3ccccc3)no2)cc1	nt	nt	5%	61	nt	nt
O=S(=O)(NCc1cn2ccsc2n1)c1ccc(Oc2ccccc2)cc1	3%	nt	1%	?	1%	7.9µM*
CCOC(=O)c1cnc(SC)nc1Oc1cccc(NS(=O)(=O)c2ccccc2)c1	-4%	?	-1%	5	-6%	10µM*
CCn1c(SCC(=O)c2[nH]c(C)c(C(C)=O)c2C)nnc1-c1ccccc1	-2%	?	1%	-37	-14%	5.6µM*
Cc1ccc(Cl)cc1N1CCN(C(c2ccc(F)cc2)c2nnc(-c3ccccc3)o2)CC1 (stereo unspecified)	nt	nt	7%	-5	nt	nt
